High-throughput results (PubChem)
Most compounds without a hit are left out; they make up all but 3.6% or so of the library.
Rango-impB inh = Rango-importin beta binding inhibition | Q14974 | Rango CFP/YFP FRET sensor + importin beta, 45 min | Potency, µM (series often up to 92.2 µM), for the others: at the highest dose inhibition of complex formation | 340,000 tested, 0.031% active; calls by dose curve;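 note: potency is the fitted concentration of half-maximal effect; 0% = DMSO wells and 100% = buffer wells lacking importin beta; nearly all actives have a fitted effect of over 15% in size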
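Inhibition scored from the CFP 486 nm/YFP 530 nm FRET ratio 45 min after adding 0.125 microM importin beta to 50 nM Rango biosensor preincubated 5 min with compound (room temperature, PBS with DTT, Tween-20, BSA). No-importin wells as positive control.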
PI5P4Ka inh = PI5P4K alpha (human) kinase inhibition; PI5P4Kalpha enzyme, ADP-Glo luminescence, 60 min; hits give low values; max response, %; 330,000 tested, 1.2% active; AID 652105; active = max response of -50% or lower; inconclusive = between -30% and -50%; inactive = -30% or higher; note: value at the top dose of about 77 µM; % is set by controls: 0 for no effect and ±100 for the full control effect
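Compounds were pin-transferred onto PI5P4Kalpha and substrate in HEPES pH 7.4 buffer with EGTA, CHAPS and 5% DMSO. ATP (5 microM final) started the reaction, which ran 60 minutes at room temperature before ADP-Glo detection.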
Rango dissoc inh = inhibitors of RanGTP-induced Rango-importin beta complex dissociation; O95149+P62826; 340,000 tested, 0.071% active; Potency, µM (top dose mostly 46.1 µM), for the others: at the top dose activity change, negative = inhibition; Biochemical FRET Rango-importin beta, RanGTP-induced dissociation; calls by dose curve; note: potency is the fitted concentration of half-maximal effect; % of control where 0% means no effect; nearly all actives have a fitted effect of over 45% in size
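Rango FRET biosensor (snurportin-1 IBB flanked by N-terminal EYFP and C-terminal CFP10) at 0.1 uM, with 0.25 uM importin beta in PBS, 1mM DTT, 0.02% Tween-20, 0.1% BSA. 0.6 uM Ran, 2mM GTP and 0.2 uM RCC1 were then added for 45 min at room temperature. Inhibition read as loss of FRET rise.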
PLK1 PBD block = blocks phosphopeptide binding to human PLK1 polo-box domain; 360,000 tested, 2.8% active; AID 720504; Potency, µM, for inactives: max response, negative = inhibition, hits mostly inhibitors; P53350; Plk1 PBD binding of FITC phosphopeptide, fluorescence polarization; note: potency is the fitted concentration of half-maximal effect; series mostly up to about 57 µM; % is set by controls: 0 for no effect and ±100 for the full control effect; nearly all actives have a fitted effect of over 65% in size
VDR inhibitor = blocks the human vitamin D receptor | P11473 | VDR-SRC2-3 peptide fluorescence polarization, 2 h | Potency, µM, without a hit: max response, negative = inhibition, hits mostly inhibitors | 400,000 tested, 0.93% active; note: potency is the fitted concentration of half-maximal effect; % is set by controls: 0 for no effect and ±100 for the full control effect
Target sequence (P11473 whole entry, looked up): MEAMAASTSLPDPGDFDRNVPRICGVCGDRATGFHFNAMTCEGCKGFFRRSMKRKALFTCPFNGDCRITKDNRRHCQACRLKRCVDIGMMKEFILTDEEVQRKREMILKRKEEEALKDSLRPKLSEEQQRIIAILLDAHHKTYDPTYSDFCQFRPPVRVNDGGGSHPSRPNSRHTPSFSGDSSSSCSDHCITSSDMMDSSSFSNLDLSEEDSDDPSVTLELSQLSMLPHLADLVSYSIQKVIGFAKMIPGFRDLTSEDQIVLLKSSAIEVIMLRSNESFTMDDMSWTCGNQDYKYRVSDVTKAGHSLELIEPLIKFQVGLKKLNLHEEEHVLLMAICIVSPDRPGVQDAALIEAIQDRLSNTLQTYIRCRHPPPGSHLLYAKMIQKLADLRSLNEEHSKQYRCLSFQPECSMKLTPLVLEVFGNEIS
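Signal is fluorescence polarization, reporting how far test compounds block the interaction of VDR with the SRC2-3 coregulator peptide after a 2 h room-temperature incubation.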
KAT2A inh = GCN5L2 (KAT2A) acetyltransferase inhibition; 390,000 tested, 0.21% active; AID 504327; GCN5L2 HAT assay, ThioGlo1 CoA-SH fluorescence; Potency, µM (highest dose often 58.9 µM), for inactives: top-dose activity change, negative = inhibition, actives largely listed as inhibitors; note: potency is the fitted concentration of half-maximal effect; % is set by controls: 0 for no effect and ±100 for the full control effect
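Free CoA generated was detected with ThioGlo1 (50uM) fluorescence at Ex340nm/Em540nm, read immediately and after 20 min at room temperature. Enzyme, 20 nM in HEPES pH 7.5 buffer, saw compounds 15 min before adding 75uM H3(1-25) peptide and 70uM acetyl-CoA.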
An asterisk follows results filed as active; ? = inconclusive; . = no result given; [ ] = another dose, or the depositor's remark. Unless noted, calls come from the whole dose curve; as a rule, active = well fitted curve in the direction sought with a large enough effect; inconclusive = small, poorly fitted or top-dose-only effect, or another doubt; inactive = no such curve, though single readings can be large; an effect the other way counts as inactive or inconclusive.

SMILES	Rango-impB inh	PI5P4Ka inh	Rango dissoc inh	PLK1 PBD block	VDR inhibitor	KAT2A inh
Cc1ccc(O)c(CP(=O)(c2ccccc2)c2ccccc2)c1	2%	4	-4%	1%	-6%	-5%
O=C1NC(=S)SC1=C1CCCCCC1	?	-57*	-1%	?	?	-8%
Cc1nn2c(=O)cc(COC(=O)c3ccccc3NC(=O)C(C)C)nc2s1	.	.	.	.	-2%	20%
O=C1C2C3C=CC(CC3)C2C(=O)N1c1nccs1 (stereo unspecified)	0%	-62*	-10%	-6%	-3%	-16%
COc1ccc(C(O)C(CN2CCOCC2)c2ccccc2)cc1 (stereo unspecified)	6%	.	-17%	-1%	2%	-2%
COc1ccc2oc(=O)c(C(=O)N3CCN(c4ccc(C)cc4)CC3)cc2c1	.	.	.	.	-9%	-5%
CCOC(=O)c1[nH]c2c(c1C)C(=O)CC(c1ccco1)C2 (stereo unspecified)	?	-68*	-1%	-25%	-5%	-18%
COc1ccc(CNC(=O)C2CCN(C(=O)[C@@H]3Cc4ccccc4CN3)CC2)cc1	1%	-3	11%	6µM*	?	1%
CCOCc1nnc(NC(=O)c2c(-c3ccccc3)noc2C)s1	-5%	-8	1%	30µM*	?	-9%
O=C(CNC(=O)c1ccc(N2C(=O)c3ccccc3C2=O)cc1)OCC(=O)c1ccccc1	-1%	-18	19%	24µM*	-9%	-2%
COc1cccc2c1C(=O)c1c(O)c3c(c(O)c1C2=O)C[C@](O)(C(C)=O)C[C@H]3O[C@@H]1C[C@@H](N)[C@@H](O)[C@@H](C)O1	20%	-2	21%	?	-2%	-2%
Cc1cc(/C=C\c2nc(O)c([N+](=O)[O-])c(=O)[nH]2)c(C)n1-c1ccccc1	-1%	-63*	-2%	-19%	-13%	-7%
COC(=S)N/C(=N\S(=O)(=O)c1ccc(Cl)cc1)c1ccccc1	0%	-2	5%	24µM*	89µM*	-8%
CCC(=O)Nc1ccc(C2C(=O)c3ccccc3C2=O)cc1	0%	-6	-11%	24µM*	-11%	16%
COc1cccc(CN2CCN(Cc3cccc4nonc34)CC2CCO)c1 (stereo unspecified)	6%	-4	6%	17µM*	-28%	-2%
CC1=C(C(=O)NC2CCCC(C)C2C)C2(CCCCC2)OC1=O (stereo unspecified)	-3%	-2	-10%	24µM*	-8%	-1%
CCN(C(=O)c1cc2c(Cl)nc3ccccc3c2s1)c1cccc(Cl)c1	.	.	.	.	-1%	-2%
O=C(O)c1ccccc1/C=N/n1c(C2CCCCC2)n[nH]c1=S	3%	-21	0%	-18%	?	-6%
CCOc1cc(CNc2ccc(O)cc2)ccc1OCc1ccc(Cl)cc1Cl	0%	-7	-10%	-21%	32µM*	-15%
O=c1[nH]c(/C=C/c2ccc3c(c2)OCO3)c([N+](=O)[O-])c(=O)[nH]1	.	.	.	.	.	0%
N#C/C(=C\c1ccccc1)C(=O)Nc1ccccn1	?	1	?	-10%	-6%	1%
COc1ccc(-c2cc(NC=O)c3ncc(-c4ccc(OC)c(OC)c4)n3c2)cc1OC	.	-26	.	-16%	.	.
N#Cc1ccc(/C=C/C(=O)c2ccccc2)cc1	4%	4	-2%	-26%	14µM*	-8%
COc1cccc([C@@H]2Oc3ccc(Br)cc3C[C@H]2OC(=O)NS(=O)(=O)c2ccc(C)cc2)c1	.	.	.	.	-12%	.
C=CC[C@@](C(C)=O)(C(=O)OC)C(NC(=O)OC(C)(C)C)c1ccccc1 (stereo partly specified)	.	.	.	.	-3%	.
SMILES	Rango-impB inh	PI5P4Ka inh	Rango dissoc inh	PLK1 PBD block	VDR inhibitor	KAT2A inh
COc1ccc(-c2nc3ccccc3c(=O)n2NC(=S)N(C)C)cc1	2%	?	3%	4.7µM*	35µM*	2%
C(#Cc1ccccc1)C[N+]1(CC#Cc2ccccc2)CCCCC1	-1%	-24	26%	27µM*	15%	-3%
CCC[C@@H]1NC(=O)[C@@H](NC(C)=O)CSSC[C@@H](C(N)=O)NC(=O)CNC(=O)[C@H](Cc2c[nH]c3ccccc23)NC(=O)[C@H](CCCN=C(N)N)NC(=O)[C@H](Cc2ccc3ccccc3c2)NC(=O)[C@H](Cc2cnc[nH]2)NC(=O)[C@H](CCCN=C(N)N)NC1=O	.	.	.	.	-1%	0%
O=S(=O)(O)c1ccc2c(N=Nc3ccc(S(=O)(=O)O)c4ccccc34)c(O)c(S(=O)(=O)O)cc2c1	.	.	.	.	-3%	-9%
COc1ccc(-c2[nH]c(-c3ccccc3)nc2SCC(=O)Nc2ccc3c(c2)OCO3)cc1	.	.	.	.	-15%	-7%
COc1c(Cl)cc(C(=O)N(Cc2ccc(C)o2)C2CCS(=O)(=O)C2)cc1Cl (stereo unspecified)	.	.	.	.	8%	-1%
COc1ccc(/C=C2/CCCC(CN(C)C)C2=O)cc1 (stereo unspecified)	-2%	2	11%	24µM*	?	.
Cc1ccc2oc(C(=O)Nc3c(C(=O)Nc4ccccc4)oc4ccccc34)cc(=O)c2c1	.	.	.	.	11%	-2%
O=S(=O)(NCCSc1nc2ccccc2o1)c1ccccc1	10%	?	16%	8.4µM*	-18%	1%
C=C1C(=O)O[C@@H]2[C@@H]1CC/C(C)=C\CC[C@@]1(C)O[C@H]21	.	.	.	.	?	5%[21.4 µM]
Cc1cc2nc(/C=C/c3nc4cc(C)c(C)cc4[nH]3)[nH]c2cc1C	?	-16	-13%	-2%	-23%	-1%
O=C(Nc1nc(=O)n(C(=O)C2CC2)s1)c1ccccc1	-3%	?	-13%	-5%	50µM*	2%
O=C(CS)Nc1ccc2ccccc2c1	-1%	0	2%	-19%	79µM*	43%
Cc1nn(CC(O)c2ccccc2)c(C)c1Br (stereo unspecified)	3%	1	14%	0%	25%	0%
COc1ccc(C2=NC(c3ccc(Cl)cc3)C(c3ccc(Cl)cc3)N2C(=O)N2CCNC(=O)C2)c(OC(C)C)c1 (stereo unspecified)	.	.	.	.	50µM*	-21%
Cc1ccc(NC(=O)c2cc(-c3ccco3)nc3ccccc23)cc1S(=O)(=O)N1CCOCC1	2%	-29	-6%	-26%	7%	?
O=C1c2ccccc2C(=O)C1c1ccnc2ccccc12	?	-1	?	1%	-3%	1%
COc1ccc(S(=O)(=O)c2cn(Cc3ccccc3)c3cc(N4CCCC4)c(F)cc3c2=O)cc1	.	.	.	.	19%	-5%
COc1ccc([C@H]2CC(=O)C=C(/C=C/Cc3ccccc3)C2)cc1	-5%	1	-14%	-15%	79µM*	-11%
Cc1ccc(C(=O)n2ncn(C)c2=S)cc1	-1%	-63*	12%	9.5µM*	?	5%
